Sampled rows, rich in hits. Any-hit rate of the full collection: about 17%.
TDP1 cell CPT: qHTS for Inhibitors of human tyrosyl-DNA phosphodiesterase 1 (TDP1): qHTS in cells in presence of CPT | chicken DT40 Tdp1-/-;hTDP1 cells + 20 nM CPT, ATP luminescence, 48 h | Potency, µM (highest dose often 46.2 µM), for the others: at the highest dose activity change, negative = growth inhibition, usual class: inhibitors | 420,000 compounds, 12% hits; further: on the % scale 0 is the no-effect control and ±100 the full control effect; nearly all actives have a fitted effect of over 55% in size
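Cell growth measured by CellTiter-Glo luminescence after a minimum 48 h, 37 C compound exposure with 20 nM CPT in Tdp1-knockout DT40 cells stably expressing hTDP1, seeded 400/well; qHTS titration format.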
TGFb SMAD3 inh: qHTS for Inhibitors of TGF-b; HepG2 CAGA-GFP TGF-b/SMAD3 reporter, GFP fluorescence, 18 h; TGF-beta stimulated, 500 pg/mL final; 410,000 compounds, 1.2% hits; Potency, µM (doses to about 46.1 µM), without a hit: at the top dose activity, negative = inhibition, actives largely listed as inhibitors; further: on the % scale 0 is the no-effect control and ±100 the full control effect; nearly all actives have a fitted effect of over 65% in size
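Smad-responsive CAGA-GFP expression was quantified in HEPG2 cells exposed to compounds and 500 pg/mL final TGF-beta for 18 h at 37 degrees C; unstimulated wells defined full inhibition.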
ATXN2 expr inh: Primary qHTS for Inhibitors of ATXN expression; HEK-293 ATXN2-luciferase reporter, luminescence, 24 h; Potency, µM (doses to about 57 µM), for the others: at the top dose activity change, negative = inhibition, hits mostly inhibitors; 360,000 compounds, 0.72% hits; AID 1745845, 2022; further: on the % scale 0 is the no-effect control and ±100 the full control effect; nearly all actives have a fitted effect of over 55% in size
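ATXN2-luciferase reporter cells (luciferase flanked by upstream and downstream ATXN2 gene portions) were treated 24 h at 37 °C with compounds at up to 57 uM. SteadyGlo luminescence gave expression; GF-AFC fluorescence gave viability.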
HepG2 viability: qHTS for Inhibitors of TGF-b: Cytotox Counterscreen; HepG2 CAGA-GFP viability, ATP luminescence, 18 h; 410,000 compounds, 0.76% hits; Potency, µM (titrated, usually from 46.1 µM), for inactives: at the top dose activity change, negative = cytotoxicity, most hits filed as cytotoxic
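CellTiter-Glo luminescence gave cytotoxicity after 18 hours at 37 degrees C. The cells were HepG2 CAGA-GFP in 1% FBS DMEM, stimulated with 500 pg/mL TGF-beta after compound addition. %Activity was normalised to no-cell wells (complete cell-killing) and DMSO (no toxicity), and curves were fitted and classified.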
DT40 TDP1 no CPT: qHTS for Inhibitors of human tyrosyl-DNA phosphodiesterase 1 (TDP1): qHTS in cells in absence of CPT | Potency, µM (doses to about 46.2 µM), inactives show at the top dose activity change, negative = growth inhibition, most hits filed as inhibitors | DT40 Tdp1-/- hTDP1 cells, no CPT, ATP luminescence, 48 h | AID 686978, 2013 | 420,000 compounds, 15% hits; further: on the % scale 0 is the no-effect control and ±100 the full control effect; nearly all actives have a fitted effect of over 55% in size
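Camptothecin absent (DMSO only). Human TDP1-complemented DT40 knockout cells, 400 cells/well, 37 °C for minimum 48 hr; ATP measured via CellTiter-Glo, 30 min dark incubation, luminescence.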
ATXN viability: Viability Counterscreen for Primary qHTS for Inhibitors of ATXN expression; Potency, µM (series often up to 56.7 µM), actives largely listed as cytotoxic; 400,000 compounds, 0.49% hits; S2 cells (HEK-293 line with an ATXN2-luciferase reporter) viability, CellTiter-Fluor protease fluorescence, 24 h; further: nearly all actives have a fitted effect of over 40% in size
Numbers without * were called inactive; i = inactive; ? = inconclusive; · = not tested or not shown; [ ] = remark or other dose. The call rests on the fitted dose curve; in most records, active means well fitted curve in the direction sought with a large enough effect; inconclusive means small, poorly fitted or top-dose-only effect, or another doubt; inactive means no such curve, though single readings can be large; an effect the other way counts as inactive or inconclusive. Potency means the concentration at half of the fitted maximal effect.

SMILES | TDP1 cell CPT | TGFb SMAD3 inh | ATXN2 expr inh | HepG2 viability | DT40 TDP1 no CPT | ATXN viability
COc1ccc(-n2c(-c3ccc(F)cc3)cn3c4c(=O)n(C)c(=O)n(C)c4nc23)cc1 | -4% | -4% | 41% | 2% | 7% | i
O=C(Cc1ccc([N+](=O)[O-])cc1)c1ccccc1 | -20% | 10% | 22% | 4% | -27% | ?
O=C1c2ccccc2C2N1CCCN2C(=O)c1sc2ccccc2c1Cl (stereo unspecified) | 18µM* | -21% | · | -41% | 16µM* | i
COc1ccc(CN2CCNC(=O)C2CC(=O)NCCN2CCCCC2=O)c(F)c1 (stereo unspecified) | -16% | 6% | -6% | -28% | 1% | i
COC(=O)c1ccc(C(=O)NC(=S)Nc2nc3c(s2)CCCC3)cc1 | ? | ? | 35% | -6% | 16µM* | i
COc1ccc(C(O)c2ncc(-c3cccc(C(F)(F)F)c3)[nH]2)cc1F (stereo unspecified) | 16µM* | 5% | -29% | -39% | ? | i
CN(C)c1ccc(C(CNS(=O)(=O)c2ccc(F)cc2)c2c[nH]c3ccccc23)cc1 (stereo unspecified) | ? | ? | 17% | -87% | 15µM* | i
CSC1=NCCN1CCOc1ccccc1 | -12% | 6% | -10% | -1% | -14% | i
CCOC(=O)/C=C(\C)Sc1cc(O)c2ccccc2c1O | 0.92µM* | 3.2µM* | · | 5.6µM* | 1.2µM* | ?
COc1ccccc1CCn1cnc(-c2ccc(OC)c(OC)c2)c1C(C)C | 8.2µM* | · | 0% | · | 5.8µM* | ?
CCOC(=O)CC1Sc2ccccc2NC1=O (stereo unspecified) | -18% | 2% | 10% | -17% | -5% | i
O=C(/C=C/c1cccs1)Nc1nccs1 | -20% | -28% | · | -16% | -32% | i
FC(F)(F)Oc1ccccc1C(c1nnnn1Cc1ccccc1)N1CCN(C/C=C/c2ccccc2)CC1 (stereo unspecified) | ? | ? | -16% | -40% | ? | i
COc1cc(OC)cc(C(=O)OCC(=O)NC2CCCCCCC2)c1 | -26% | 8% | · | 3% | ? | i
CCOC(=O)C1CCCN(C2=C(NS(=O)(=O)c3ccc(Br)cc3)C(=O)c3ccccc3C2=O)C1 (stereo unspecified) | 18µM* | ? | · | -91% | 16µM* | ?
CCCCn1nnnc1C(c1cc2ccccc2o1)N1CCN(c2ccncc2)CC1 (stereo unspecified) | 21µM* | · | -35% | · | 23µM* | ?
C(=Nc1ccc(/C=C/c2ccnc3ccccc23)cc1)c1ccc2c(c1)OCO2 | ? | 0% | · | -37% | 18µM* | ·
CCCCNC(=O)c1ccc2nc(CC)c(N(CC)CCOC)n2c1 | 26µM* | 12% | -7% | 19% | 21µM* | i
O=C(COC(=O)c1ccc(Br)o1)Nc1cccc(S(=O)(=O)N2CCCCCC2)c1 | -15% | -23% | -12% | -1% | -23% | i
O=C(c1ccccc1Cl)n1nc(-c2ccco2)nc1NCc1cccs1 | ? | -24% | 14% | -2% | -19% | i
CCOC(=O)c1cn(Cc2ccc(C)cc2)c2cc(F)ccc2c1=O | ? | -14% | -14% | -22% | -18% | i
CC(=O)Nc1cccc(NC(=O)C(=O)NCCc2csc3nc(-c4ccccc4F)nn23)c1 | -12% | -4% | 11% | 1% | -1% | i
Cc1c(CCC(=O)NCCCn2ccnc2)c(=O)oc2c(C)c3occ(C(C)(C)C)c3cc12 | ? | ? | ? | -25% | 21µM* | ?
C#CCNC(=O)C[C@@H]1C[C@@]2(C(=O)OC)CCCCC=C2N(Cc2ccccc2)C1=O | -25% | · | 2% | · | -27% | i
C=CCNC(=O)C1CCN(S(=O)(=O)c2ccc(Br)cc2)CC1 | ? | ? | -4% | -1% | 16µM* | i
SMILES | TDP1 cell CPT | TGFb SMAD3 inh | ATXN2 expr inh | HepG2 viability | DT40 TDP1 no CPT | ATXN viability
FC(F)(F)c1cccc(Nc2nc(N3CCOCC3)nc(N3CCOCC3)n2)c1 | 13µM* | 4% | -3% | -25% | ? | i
CC1(C(=O)NS(=O)(=O)C2CC2)CCCN(C(=O)c2ccccc2)C1 (stereo unspecified) | 5.2µM* | 32% | 1% | 10% | 2.1µM* | i
COC(=O)CC(=O)CSc1nc2c(cc1C#N)CCCCC2 | 7% | -6% | 19% | 3% | 0% | i
Cc1ccc(-c2cc(C(=O)N/N=C/c3cccnc3)c3ccccc3n2)cc1C | 8.2µM* | ? | 3% | -93% | 8.2µM* | ?
CCCn1c(NCc2cccc(OC)c2O)nc2ccccc21 | -23% | -3% | 45% | -26% | ? | i
CC(C)(C)N(Cc1ccc2c(c1)OCO2)C(=O)/C=C\S(=O)c1ccccc1 (stereo unspecified) | 5.2µM* | 11µM* | 16µM* | 18µM* | 3.7µM* | ?
COc1ccc(-c2n[nH]c(=S)n2-c2ccc(C)cc2)cc1 | ? | -1% | -4% | -28% | ? | i
CCNC(=O)C1(C)CCN1CCC(=O)c1ccc(C)cc1 (stereo unspecified) | 21µM* | -19% | 8% | 2% | 16µM* | ?
N#Cc1c(-c2ccccc2)nc(SCC(=O)Nc2nnc(C(F)(F)F)s2)[nH]c1=O | -18% | 12% | 17% | -16% | 1% | i
Cc1cc(NC(=O)COC(=O)c2ccc(S(=O)(=O)N3CCCc4ccccc43)cc2)no1 | 3.7µM* | 13% | -19% | -12% | 3.3µM* | i
CCc1ccc(NC(=O)C(=O)NCC2CCCN2S(=O)(=O)c2cccs2)cc1 (stereo unspecified) | 18µM* | ? | -19% | -26% | 15µM* | i
CC(C)(C)[C@H]1COC(=O)[C@@H](Cc2ccc(F)cc2)CC/C=C/C[C@@H](CC(=O)N[C@H](CO)Cc2ccccc2)C(=O)N1 | 8.2µM* | ? | -21% | -27% | 18µM* | ?
COc1ccc(-c2ccc(CN3C(CC(C)C)C(=O)N(Cc4cn(Cc5ccco5)nn4)CCS3(=O)=O)cc2)cc1OC (stereo unspecified) | ? | 10% | -12% | -11% | 16µM* | ?
CCOc1cc(CNC2CCCC2)cc(Cl)c1OCc1ccccc1 | ? | 0% | -16% | -116% | ? | ?
C/C(=N\NC(=O)c1nnn(-c2nonc2N)c1CN1CCc2ccccc21)c1ccccc1O | 6.5µM* | ? | · | -84% | 6.5µM* | ?
CC1C(c2ccccc2)=Nn2c(=O)n(-c3ccccc3)c(=O)n21 (stereo unspecified) | ? | ? | · | -66% | 23µM* | ?

Screens (PubChem)
